# Experimental data from PubChem BioAssay.
# “And” between values parts separate entries of the source, which are not always exact repeats. Identical values can stand only once. Records with an inconclusive call do not appear. The source made the active and inactive calls. Cut-off read from the data, not from the text of the source, unless noted: active = inhibition above about 80%; inactive = the rest.
# Tests used:
# [1] = reducers of polyQ inclusions in PC12 cells, cell-based, NGF-treated PC12, GFPQ80 (AID 1614); conditions: PC12 NGF-treated GFP-polyQ80 inclusion reduction;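 note: lower means fewer inclusions and 0 means no inclusions at all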
# [2] = circadian clock period modulators, cell-based, LOPAC library, luminescence reporter (AID 2774; call rule not given here;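 note: values are relative to mean of DMSO wells on each plate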); conditions: circadian reporter cells, at 7 µM, actives lie on both sides
# [3] = test system: Hepatitis C virus NS3 helicase; assay: HCV NS3 helicase inhibitors, primary screen, biochemical, fluorescence polarization, LOPAC1280 library (AID 687035; in the data active = inhibition above about 37%); conditions: Purified HCV NS3 helicase, Cy5-dT15 ssDNA binding fluorescence polarization; stronger effect = higher value; concentration not given here
# [4] = Cy5 fluorescence quenching or enhancement artefacts, artefact control for HCV NS3 helicase inhibitor project, biochemical, LOPAC1280 (AID 687037; call rule not given here); conditions: Cy5-DNA-NS3h complex fluorescence interference counterscreen
# [5] = growth inhibition of DIPG glioma cells, dose response, cell-based, SU-DIPG-XVII, MIPE5.0, CellTiter-Glo, qHTS (AID 1347060; cut-off not given, nearly all actives have AC50 up to about 26 µM); conditions: SU-DIPG-XVII viability, CellTiter-Glo ATP luminescence
# [6] = SU-DIPG-VI glioma cell viability, MIPE4.0 library, CellTiter-Glo luminescence, qHTS (AID 1347066; cut-off not given, nearly all actives have AC50 up to about 30 µM;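 note: cells exposed to compound for 48 hours before readout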); conditions: CellTiter-Glo ATP luminescence
# [7] = JHH-DIPG-1 glioma cell viability, MIPE5.0 library, CellTiter-Glo luminescence, qHTS (AID 1347067; cut-off not given, nearly all actives have AC50 up to about 26 µM;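 note: cells exposed to compound for 48 hours before readout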); conditions: JHH-DIPG-1 glioma viability, CellTiter-Glo ATP luminescence
# [8] = SU-DIPG-XXV glioma cell viability, MIPE5.0 library, qHTS (AID 1347068; cut-off not given, nearly all actives have IC50 up to about 30 µM)
# [9] = phospholipid biosynthesis inhibitors in animal cells, primary screen, cell-based, LOPAC library, screen 4 (AID 1347384; call rule not given here); conditions: phospholipid biosynthesis inhibition screen, at 10 µM
# [10] = target: ATP-dependent translocase ABCB1 (Homo sapiens) (UniProt P08183); assay: MDR1 (ABCB1) efflux transporter inhibition, cell-based (AID 377; in the data active = fluorescence slope change above about 50%); conditions: MDR1-expressing cells, fluorescent substrate accumulation slope; stronger effect = higher value; concentration not given here
# [11] = growth inhibition of DIPG glioma cells, dose response, cell-based, SU-DIPG-XIII, MIPE4.0, CellTiter-Glo, qHTS (AID 1347061; cut-off not given, nearly all actives have AC50 up to about 37 µM;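 note: cells exposed to compound for 48 hours before readout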); conditions: SU-DIPG-XIII viability, CellTiter-Glo ATP luminescence
# [12] = growth inhibition of DIPG glioma cells, dose response, cell-based, SU-DIPG-IV, MIPE4.0, CellTiter-Glo, qHTS (AID 1347063; cut-off not given, nearly all actives have AC50 up to about 30 µM;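 note: compound exposure lasted 48 hours before the viability readout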); conditions: SU-DIPG-IV viability, CellTiter-Glo ATP luminescence
# [13] = growth inhibition of DIPG glioma cells, dose response, cell-based, JHH-DIPG-1, MIPE4.0, CellTiter-Glo, qHTS (AID 1347062; cut-off not given, nearly all actives have AC50 up to about 27 µM;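 for AC50: cells exposed to compound for two days before readout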); conditions: JHH-DIPG-1 viability, CellTiter-Glo ATP luminescence
# [14] = LFS_MB_P medulloblastoma growth inhibition, cell-based, chromothripsis tumors, cisplatin or BGB combos (AID 1671449); conditions: LFS_MB_P medulloblastoma cells;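 note: cells exposed for 96 hours; 0% = vehicle DMSO and 100% = killing by high DMSO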
# [15] = HDN33 neuroblastoma growth inhibition, cell-based, chromothripsis tumors, cisplatin or BGB combos (AID 1671450); conditions: HDN33 neuroblastoma cells, stronger effect = higher value;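 note: cells exposed to compound for four days; 0% = vehicle DMSO and 100% = cell killing by high DMSO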
# [16] = HTB85 osteosarcoma cell growth inhibition, synergistic combos for chromothripsis tumors, BGB or cisplatin IC20 combos (AID 1671453); conditions: HTB85 osteosarcoma cells, drug combinations, stronger effect = higher value;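 note: cells exposed for 96 hours before readout; 0% = vehicle DMSO and 100% = high DMSO killing control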
# [17] = MDA-MB-436 breast carcinoma cell growth inhibition, synergistic combos for chromothripsis tumors, BGB or cisplatin combos (AID 1671458; call rule not given here;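 note: cells exposed for 96 hours; 0% = vehicle DMSO and 100% = killing by high DMSO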); conditions: MDA-MB-436 breast carcinoma growth inhibition, drug combinations, stronger effect = higher value
# [18] = growth inhibition of BT084 medulloblastoma cells, cell-based, ICGC_MB145, cisplatin and BGB IC40 combos (AID 1671461); conditions: drug combinations, stronger effect = higher value;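 note: cells exposed to drugs for 96 hours; 0% = vehicle DMSO and 100% = high DMSO full killing control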
# [19] = growth inhibition of RCMB18 medulloblastoma cells, cell-based, cisplatin and BGB IC40 combos (AID 1671462); conditions: stronger effect = higher value;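 note: cells exposed to compound for four days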
# [20] = growth inhibition of CRL1545 osteosarcoma cells, cell-based, cisplatin and BGB IC20 combos (AID 1671464); conditions: stronger effect = higher value;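 note: cells exposed to compound for 96 hours before readout; 0% = vehicle DMSO and 100% = high DMSO killing control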
# [21] = measured here: with BGB IC20 combination, at 0.5 µM
# [22] = measured here: with cisplatin IC20 combination, at 0.5 µM
# ATP-dependent translocase ABCB1 (Homo sapiens), sequence (P08183 whole entry, looked up): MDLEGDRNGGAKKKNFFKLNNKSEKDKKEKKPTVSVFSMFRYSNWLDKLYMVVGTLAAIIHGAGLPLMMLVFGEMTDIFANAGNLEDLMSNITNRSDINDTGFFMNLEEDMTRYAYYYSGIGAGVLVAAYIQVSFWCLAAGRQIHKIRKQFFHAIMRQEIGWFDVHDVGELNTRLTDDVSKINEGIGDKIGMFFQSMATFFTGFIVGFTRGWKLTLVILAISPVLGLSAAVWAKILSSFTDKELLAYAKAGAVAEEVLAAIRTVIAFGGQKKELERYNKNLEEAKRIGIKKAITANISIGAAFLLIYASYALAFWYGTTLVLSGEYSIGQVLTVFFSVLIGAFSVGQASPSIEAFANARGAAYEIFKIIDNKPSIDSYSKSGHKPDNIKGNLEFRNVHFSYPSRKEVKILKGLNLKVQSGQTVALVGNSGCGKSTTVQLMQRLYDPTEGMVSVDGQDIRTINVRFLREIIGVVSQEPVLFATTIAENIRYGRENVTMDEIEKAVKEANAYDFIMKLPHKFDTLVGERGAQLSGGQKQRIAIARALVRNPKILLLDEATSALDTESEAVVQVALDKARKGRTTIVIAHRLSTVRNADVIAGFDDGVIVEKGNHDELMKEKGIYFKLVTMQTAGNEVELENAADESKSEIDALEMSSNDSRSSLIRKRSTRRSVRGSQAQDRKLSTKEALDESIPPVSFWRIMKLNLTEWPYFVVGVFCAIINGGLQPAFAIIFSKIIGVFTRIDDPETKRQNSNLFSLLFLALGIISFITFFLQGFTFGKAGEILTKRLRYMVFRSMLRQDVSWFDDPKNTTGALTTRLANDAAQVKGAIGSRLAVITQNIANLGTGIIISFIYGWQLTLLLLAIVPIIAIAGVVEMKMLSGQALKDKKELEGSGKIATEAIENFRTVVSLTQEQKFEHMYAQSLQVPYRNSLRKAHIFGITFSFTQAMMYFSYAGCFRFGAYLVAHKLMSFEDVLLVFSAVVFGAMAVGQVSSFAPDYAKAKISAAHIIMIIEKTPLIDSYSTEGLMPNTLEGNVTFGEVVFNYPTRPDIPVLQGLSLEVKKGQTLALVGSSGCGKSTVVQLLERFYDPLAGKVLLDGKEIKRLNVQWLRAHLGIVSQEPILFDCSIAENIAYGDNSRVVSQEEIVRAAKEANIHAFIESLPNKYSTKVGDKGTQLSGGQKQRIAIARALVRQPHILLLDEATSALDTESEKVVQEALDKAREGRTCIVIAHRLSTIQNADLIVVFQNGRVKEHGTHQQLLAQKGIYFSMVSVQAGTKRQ
smiles,measurement,setting,value
NC12CC3CC(CC(C3)C1)C2,inclusion score,[1],2
same,period change,[2],-0.05 h (inactive)
same,inhibition,[3],-1% (inactive)
same,fluorescence ratio (interference),[4],0.9 (inactive)
same,outcome,[5],inactive
same,outcome,[6],inactive
same,outcome,[7],inactive
same,outcome,[8],inactive
same,outcome,[9],inactive
O=C1CCC(N2C(=O)c3ccccc3C2=O)C(=O)N1 (stereo not given),fluorescence slope change,[10],58.2% (active)
same,inclusion score,[1],2
same,period change,[2],0.105 h (inactive)
same,inhibition,[3],-6% (inactive)
same,fluorescence ratio (interference),[4],1 (inactive)
same,outcome,[11],inactive
same,outcome,[12],inactive
same,outcome,[6],inactive
same,outcome,[7],inactive
same,outcome,[8],inactive
same,outcome,[9],inactive
CCOC(=O)[C@H](CCc1ccccc1)N[C@H]1CCc2ccccc2N(CC(=O)O)C1=O,outcome,[5],inactive
same,AC50,[11],20.9 µM (active)
same,AC50,[13],16.6 µM (active)
same,AC50,[12],10.5 µM (active)
same,outcome,[7],inactive
same,outcome,[8],inactive
CC[C@H](C)C(=O)O[C@H]1C[C@@H](C)C=C2C=C[C@H](C)[C@H](CC[C@@H]3C[C@@H](O)CC(=O)O3)[C@H]21,fluorescence slope change,[10],166% (active)
same,outcome,[11],inactive
same,outcome,[6],inactive
same,outcome,[8],inactive
c1ccc([C@H]2CN3CCSC3=N2)cc1,fluorescence slope change,[10],63.5% (active)
same,inclusion score,[1],1.5
same,period change,[2],-0.17 h (inactive)
same,inhibition,[3],-1% (inactive)
same,fluorescence ratio (interference),[4],1 (inactive)
same,outcome,[5],inactive
same,outcome,[11],inactive
same,outcome,[13],inactive
same,outcome,[7],inactive
same,outcome,[8],inactive
same,outcome,[9],inactive
CC1COc2c(N3CCN(C)CC3)c(F)cc3c(=O)c(C(=O)O)cn1c23 (stereo not given),inclusion score,[1],2
same,period change,[2],0.06 h (inactive)
same,inhibition,[3],-6% (inactive)
same,fluorescence ratio (interference),[4],0.9 (inactive)
same,outcome,[5],inactive
same,outcome,[11],inactive
same,outcome,[13],inactive
same,outcome,[6],inactive
same,outcome,[7],inactive
same,outcome,[8],inactive
same,outcome,[9],inactive
same,inhibition,"[14]; at 0.5 µM, stronger effect = higher value",-15.2% (inactive) and -4.35% (inactive) and -7.1% (inactive)
same,inhibition,"[14]; measured here: combination with BGB IC20, at 0.005 µM",-17.1% and -18.6% and 40.6%
same,inhibition,"[14]; measured here: combination with BGB IC40, at 0.005 µM",-34.5% and 8.51% and 11.7%
same,inhibition,"[14]; measured here: combination with BGB IC40, at 0.05 µM",-33.9% and 2.31% and 36%
same,inhibition,"[14]; measured here: combination with cisplatin, at 0.5 µM, stronger effect = higher value",-16.9% and 6.16% and -20.4%
same,inhibition,"[14]; measured here: combination with cisplatin, at 5 µM, stronger effect = higher value",-20.4% and -8.17% and -11.9%
same,inhibition,"[15]; BGB combo, at 5 µM",-21.1% and 5.47% and 15%
same,inhibition,[15]; at 0.5 µM,-45.4% (inactive) and 10.2% (inactive) and 8.6% (inactive)
same,inhibition,"[15]; cisplatin combo, at 5 µM",-32.1% and -5.63% and 10.7%
same,inhibition,[15]; [21],-54.6% and 19.4% and 13%
same,inhibition,[15]; [22],-40.5% and 0.068% and 0.136%
same,inhibition,"[15]; single agent, at 5 µM",-44.6% and 1.17% and 11.7%
same,inhibition,[16]; at 0.5 µM,-45.9% (inactive) and 3.58% (inactive) and -0.61% (inactive)
same,inhibition,"[16]; measured here: with BGB IC20, at 0.5 µM",-68.8% and -8.08% and -9.45%
same,inhibition,"[16]; measured here: with BGB IC20, at 5 µM",-49.9% and 8% and -6.03%
same,inhibition,"[16]; measured here: with cisplatin IC20, at 0.5 µM",-39.2% and 5.61% and -11.8%
same,inhibition,"[16]; measured here: with cisplatin IC20, at 5 µM",-30.4% and 7.76% and -5.54%
same,inhibition,"[16]; single agent, at 5 µM",-34.4% and -4.7% and 18.3%
same,inhibition,[17]; at 0.5 µM,-34.5% (inactive) and -6.74% (inactive) and -3.04% (inactive)
same,inhibition,"[17]; measured here: BGB combination, at 0.5 µM",-25.6% and -3.95% and -7.27%
same,inhibition,"[17]; measured here: BGB combination, at 5 µM",-17.4% and 1.21% and -4.78%
same,inhibition,"[17]; measured here: cisplatin combination, at 0.5 µM",-57.3% and -9.51% and 4.2%
same,inhibition,"[17]; measured here: cisplatin combination, at 5 µM",-35.2% and 8.53% and -3.87%
same,inhibition,[18]; at 0.5 µM,-33.3% (inactive) and -1.31% (inactive) and 2.04% (inactive)
same,inhibition,"[18]; cisplatin combination, at 0.5 µM",-31.2% and 8.69% and -10.9%
same,inhibition,"[18]; cisplatin combination, at 5 µM",-9.85% and -7.87% and -3.96%
same,inhibition,"[18]; measured here: BGB IC40 combination 0.05 uM, at 0.05 µM",-9.27% and 10.9% and 19.9%
same,inhibition,"[18]; single agent, at 5 µM",-20.1% and 7.2% and -8.12%
same,inhibition,[19]; at 0.5 µM,-28.4% (inactive) and -8.12% (inactive) and -0.02% (inactive)
same,inhibition,"[19]; cisplatin combo, at 5 µM",-38.4% and 21.2% and 9.23%
same,inhibition,"[19]; measured here: BGB IC40 combination, at 0.05 µM",-5.79% and 25.7% and 5.62%
same,inhibition,"[19]; measured here: combination with cisplatin, at 0.5 µM",-28.1% and -3.73% and 27.4%
same,inhibition,"[19]; single agent, at 5 µM",-31.9% and -5.49% and -32%
same,inhibition,[20]; at 0.5 µM,-60% (inactive) and 4.59% (inactive) and -24.8% (inactive)
same,inhibition,[20]; [21],-68.3% and -3.25% and -47.6%
same,inhibition,[20]; [22],-59.4% and 8.51% and -13.4%
same,inhibition,"[20]; single agent, at 0.05 µM",-65.5% and -29.1% and 12%
same,inhibition,"[20]; single agent, at 5 µM",-39.6% and 8.31% and 10.5%
